Assay [1] in a line: reducers of endogenous Her2 protein level, primary screen, SKBR3 breast tumor cells, AlphaScreen, ATP viability (AID 461;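 active = Her2 level under about 52% in both replicate screens, with viability over 70% of control, limit read from the data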;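 as to Her2 level: lower value means less Her2 protein in the cells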;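 as to viability: percent of carrier control wells set as 100% viability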). To be noted: 18-24 h, measured here: SKBR3 viability, ATP luminescence, at 10 µM. (In general: In Alpha technology, singlet oxygen from a donor bead excites a nearby acceptor bead.)
Assay [2] has as its target Receptor tyrosine-protein kinase erbB-2 (Homo sapiens) (UniProt P04626). Described as above. As to conditions: 18-24 h, at 10 µM, stronger effect = lower value.
Assay [3] is described as follows: SK-BR-3 cell growth inhibitors, pilot screen, 24 h, human (AID 572).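 Also: compound exposure lasted between 18 and 24 h rather than exactly 24 h; 100% = carrier-treated control wells.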 As to conditions: SK-BR-3 viability, CellTiter-Glo luminescence, at 10 µM, stronger effect = lower value.
Assay [4] in a line: HUVEC growth inhibition – cell-based, human, primary screen (AID 575;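 active = viability at or below 30% in both replicate assays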;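 also: 100% = median of untreated cell wells with 0.1% DMSO on each plate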). As to conditions: HUVEC proliferation, CellTiter-Glo luminescence, 72 h; at 10 µM; stronger effect = lower value.
Assay [5] in a line: growth inhibitors of H69AR lung tumor, primary screen, human, duplicate replicates (AID 580;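 active = viability at or under a set limit in both replicates, limit being median viability minus 3 SD, cut at about 48% in these data, passing the limit was not always enough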;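 also: 100% = mean luminescence of untreated wells and 0% = no signal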). To be noted: H69AR lung tumor cells viability, ATP luminescence, 72 h; at 10 µM; stronger effect = lower value.
The nature of assay [6]: reversal of MRP1-mediated doxorubicin resistance, pilot screen, H69AR cells, doxorubicin co-treatment (AID 601;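 active = viability loss from added drug above about 55%, and viability with drug at most 40%, in both replicates, limit read from the data, passing the limit was not always enough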). To be noted: CellTiter-Glo, 72 h, at 10 µM; for differential viability (reversal): stronger effect = higher value. (Cellular ATP, detected with luciferase, serves as a proxy for viable cell number.)
The nature of assay [7]: 384-well plate pilot, post-Golgi transport modulator project, inhibition of yeast transport mutant growth (AID 636; in the data active = inhibition above about 31%). As to conditions: absorbance 615 nm, about 18 h, stronger effect = higher value.
Assay [8] can be described thus: growth suppression of yeast trafficking mutant, preliminary HTS, modulators of trafficking downstream of Golgi apparatus project, 1536-format plate, OD 615 nm (AID 637; in the data active = inhibition above about 30%). To be noted: yeast transport mutant growth, absorbance 615 nm, 18 h; stronger effect = higher value.
Assay [9] can be described thus: OD615 S. cerevisiae growth inhibition, permissive medium, pilot counter-assay, permissive growth control for S. cerevisiae lifespan shortening project (AID 705;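 active = growth inhibition above 25% in both replicates, a cutoff set 3 SD above the mean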). To be noted: OD615, 24 h, at 10 µM, stronger effect = higher value.
Assay [10] is described as follows: Restrictive medium S. cerevisiae growth inhibition, OD615, pilot screen of yeast lifespan reduction project, restrictive growth control (AID 706;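 active = growth inhibition above a set limit, 3 SD over mean compound inhibition, in both replicates, cut at about 43% in these data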;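 also: modified DeaD lifespan yeast strain shifted to restrictive glucose medium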). As to conditions: OD615, 48 h, at 10 µM, stronger effect = higher value.
Assay [11] in a line: viability gain of MRP-1-high H69AR cells under doxorubicin, pilot screen, MRP-1 activator project, CellTiter-Glo, duplicate (AID 807;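 active = viability increase at or above a cutoff of the median across tested compounds plus 3 SD, cut at about 8.5% in these data, passing the limit was not always enough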;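 also: compound pretreatment 18-22 h then 72 h combined with doxorubicin; 0% = doxorubicin alone and 100% = vehicle without doxorubicin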). As to conditions: H69AR viability with doxorubicin, CellTiter-Glo luminescence; at 10 µM; stronger effect = higher value.
Assay [12] can be described thus: growth suppression of beta-catenin knockout HCT116, pilot screen, human colon tumor cells (AID 823;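 active = cell viability at or below a set limit in both duplicate runs, the limit being the all-compound median minus 4 SD, cut at about 23% in these data, passing the limit was not always enough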;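 also: 0% = wells killed by 20 µM Hyamine and 100% = untreated DMSO cell wells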). To be noted: CellTiter-Glo, 60 h, at 10 µM, stronger effect = lower value.
Assay [13] is described as follows: growth suppression of PTEN-deleted HCT116, pilot screen, cell-based, HCT116 clonal line, CellTiter-Glo (AID 824;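 active = viability at or below 27.92% in each of two runs, the all-compound median minus 4 SD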;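 also: 0% = 20 µM Hyamine control and 100% = vehicle cell control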). To be noted: 60 h, at 10 µM, stronger effect = lower value.
Assay [14] can be described thus: inhibitors of the yeast RAM network, pilot screen, dse1pr::URA3 reporter, 5-FOA selection (AID 869;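 active = inhibition over a set limit, the all-compound mean plus 3 SD, in both replicate runs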;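 also: 0% = DMSO wells with no growth and 100% = 10 µM 1-NA-PP1 with full growth; RAM network block rescues cells from 5-FOA so hits raise OD615 growth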). As to conditions: S. cerevisiae dse1pr::URA3 5-FOA growth, OD615, 2 d; at 10 µM; stronger effect = higher value; strain carries analog-sensitive mutant Cbk1 kinase.
The nature of assay [15]: RAM signaling pathway blockade in yeast – S. cerevisiae, Pdr1DBD-CYC8 efflux-inhibited sensitized strain, primary screen (AID 1298;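 active = RAM network inhibition above 8.4% in each of two replicates, 3 SD over the compound average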;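 also: 0% = DMSO untreated cells without growth and 100% = 10 µM 1-NA-PP1 full growth; higher means more yeast growth rescued from 5-FOA killing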). As to conditions: S. cerevisiae cbk1-as DSE1-URA3 strain, 5-FOA growth OD615, 2 d; at 50 µM; stronger effect = higher value.
Where [16] appears, read: H69AR cells + 2 uM doxorubicin, measured here: viability with 2 uM doxorubicin, stronger effect = lower value.
Setting [17] is: H69AR cells, compound alone cytotoxicity.

Inconclusive results are not listed. The source made the active and inactive calls.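 The calls were made as follows, unless noted: active = viability at or below 10% of carrier control in both of two separate runs; inconclusive = viability at or below 10% in only one of the two runs; inactive = the rest.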

Sequence of Receptor tyrosine-protein kinase erbB-2 (Homo sapiens) (P04626 whole entry, looked up): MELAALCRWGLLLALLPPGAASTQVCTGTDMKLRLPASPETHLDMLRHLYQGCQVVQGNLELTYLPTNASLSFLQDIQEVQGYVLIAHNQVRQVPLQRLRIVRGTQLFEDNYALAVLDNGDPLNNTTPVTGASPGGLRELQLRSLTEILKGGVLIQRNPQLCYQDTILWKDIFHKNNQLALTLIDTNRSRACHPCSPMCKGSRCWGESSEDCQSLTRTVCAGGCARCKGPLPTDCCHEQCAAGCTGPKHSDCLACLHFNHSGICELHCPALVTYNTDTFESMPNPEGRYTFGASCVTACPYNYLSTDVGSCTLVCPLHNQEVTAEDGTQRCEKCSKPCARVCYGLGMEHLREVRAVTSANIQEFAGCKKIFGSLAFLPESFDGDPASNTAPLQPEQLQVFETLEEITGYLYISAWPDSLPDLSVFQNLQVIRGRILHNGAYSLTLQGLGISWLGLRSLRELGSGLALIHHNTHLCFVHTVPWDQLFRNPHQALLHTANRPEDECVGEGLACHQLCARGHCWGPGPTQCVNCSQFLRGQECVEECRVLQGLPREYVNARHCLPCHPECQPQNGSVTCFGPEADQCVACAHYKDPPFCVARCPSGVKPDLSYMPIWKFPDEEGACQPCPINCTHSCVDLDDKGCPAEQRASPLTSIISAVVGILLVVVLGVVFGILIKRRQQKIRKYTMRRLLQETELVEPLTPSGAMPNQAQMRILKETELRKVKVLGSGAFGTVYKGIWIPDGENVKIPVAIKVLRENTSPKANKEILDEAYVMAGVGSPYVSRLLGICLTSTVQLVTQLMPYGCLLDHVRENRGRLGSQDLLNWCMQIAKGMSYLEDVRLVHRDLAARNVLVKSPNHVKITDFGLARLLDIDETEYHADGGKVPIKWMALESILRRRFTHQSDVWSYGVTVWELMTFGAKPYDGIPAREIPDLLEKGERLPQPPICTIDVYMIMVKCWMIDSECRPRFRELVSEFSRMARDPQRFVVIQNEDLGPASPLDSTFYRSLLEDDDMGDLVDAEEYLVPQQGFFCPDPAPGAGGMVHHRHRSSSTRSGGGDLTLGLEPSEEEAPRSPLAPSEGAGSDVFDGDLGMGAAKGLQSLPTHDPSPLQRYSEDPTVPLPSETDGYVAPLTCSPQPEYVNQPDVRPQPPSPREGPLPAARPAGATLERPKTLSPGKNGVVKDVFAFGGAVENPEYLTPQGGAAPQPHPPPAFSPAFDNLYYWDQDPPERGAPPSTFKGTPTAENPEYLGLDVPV

By viability is commonly meant a read-out of living cells in per cent, often relative to untreated cells. A word on the inhibition: it is the relative decrease from the control value, in per cent. On to `COC(=O)C1=C(C)Nc2nnnn2C1c1ccc(Cl)cc1Cl` (stereo not drawn), for which the viability in assay [1] is 110%; in assay [3], 110% (inactive); in [4], 114% (inactive); in [5], 93.3% (inactive); in assay [6] (setting [16]), 98.4%; in [6] (setting [17]), 93.3%. Moreover, the values for the viability in [12] and in assay [13] were 98% (inactive) and 91.5% (inactive), respectively. Moreover, the Her2 level in [2] is 80% (inactive). Further, the differential viability (reversal) in [6] (H69AR cells + 2 uM doxorubicin) is -5.04% (inactive). Further, the results for the inhibition in assay [7], in assay [8] and in [14] were -1.97% (inactive), -0.63% (inactive) and 0.54% (inactive), respectively. The growth inhibition in assay [9] was 2.67% (inactive); in [10], -1.33% (inactive). Moreover, the viability increase in assay [11] is -5.06% (inactive). The RAM network inhibition in assay [15] is 0.11% (inactive).
In the case of `COc1ccc(C(c2sc3nc(C)nn3c2O)N2CCCCC2)cc1` (stereo not drawn), the viability in [1] was 90%; in assay [3], 90% (inactive); in assay [4], 111% (inactive); in [5], 81.8% (inactive); in [6] (setting [16]) it was 95.5%; in [6] (setting [17]), 81.8%. Further, the viability in assay [12] was 100% (inactive); in [13], 95.2% (inactive). Moreover, in assay [2], the Her2 level was 94.5% (inactive). In assay [6] (H69AR cells + 2 uM doxorubicin), the differential viability (reversal) was -13.7% (inactive). Also, the inhibition in assay [7] is -2.95% (inactive); in assay [8], 1% (inactive); in assay [14] it was 0.45% (inactive). For the same compound, the growth inhibition in assay [9] is -3.33% (inactive); in assay [10] it was 8.2% (inactive). The viability increase in [11] is -1.47% (inactive). In addition, the RAM network inhibition in assay [15] was 3.51% (inactive).
With `COc1ccc2c(c1OC)C(=O)OC2CC(=O)c1ccc(O)cc1` (stereo not drawn), the viability in assay [1] is 100%; in assay [3], 100% (inactive); in assay [4], 106% (inactive); in assay [5], 87.3% (inactive); in assay [6] (setting [16]) it was 90.4%; in [6] (setting [17]), 87.3%. For the same compound, the results for the viability in assay [12] and in assay [13] were 102% (inactive) and 107% (inactive), respectively. For the same compound, the Her2 level in assay [2] is 111% (inactive). For the same compound, the differential viability (reversal) in assay [6] (H69AR cells + 2 uM doxorubicin) was -3.06% (inactive). Moreover, the results for the inhibition in assay [7], in assay [8] and in assay [14] were 1.3% (inactive), -4.17% (inactive) and 0.365% (inactive), respectively. Further, the growth inhibition is -11.6% (inactive) in assay [9] and -10.6% (inactive) in assay [10]. The viability increase in assay [11] was -0.29% (inactive). In addition, the RAM network inhibition in [15] was 4.28% (inactive).
Consider `Cc1ccc(NC(=O)c2cc(-c3ccc(C)o3)nc3ccccc23)nc1`, for which the viability was 80% in assay [1]; 80% (inactive) in assay [3]; 73% (inactive) in assay [4]; 4.86% (active) in assay [5]; 5.45% in [6] (setting [16]); 4.86% in assay [6] (setting [17]). Also, the results for the viability in assay [12] and in assay [13] were 78.6% (inactive) and 84.2% (inactive), respectively. In [2], the Her2 level was 74% (inactive). In addition, the differential viability (reversal) in assay [6] (H69AR cells + 2 uM doxorubicin) is -0.595% (inactive). Further, the inhibition in [7] is -7.43% (inactive); in assay [8] it was -0.82% (inactive); in assay [14] it was 1.21% (inactive). The values for the growth inhibition in [9] and in assay [10] were 3.23% (inactive) and -2.09% (inactive), respectively. Moreover, the viability increase in assay [11] was -4.08% (inactive). The RAM network inhibition in [15] is 0.74% (inactive).
As for `COc1ccc(N(CC(=O)Nc2cc(C)ccc2C)S(=O)(=O)c2c(C)nn(C)c2C)cc1`, the viability is 92% in [1]; 92% (inactive) in assay [3]; 73.8% (inactive) in [4]; 93.2% (inactive) in assay [5]; 93.6% in [6] (setting [16]); 93.2% in assay [6] (setting [17]). For the same compound, the values for the viability in assay [12] and in assay [13] were 83.8% (inactive) and 80.3% (inactive), respectively. Moreover, the Her2 level in assay [2] was 114% (inactive). The differential viability (reversal) in assay [6] (H69AR cells + 2 uM doxorubicin) is -0.425% (inactive). The inhibition is -0.38% (inactive) in [7], -3% (inactive) in [8] and 0.14% (inactive) in [14]. Moreover, the growth inhibition in [9] is -7.38% (inactive); in [10], -20.5% (inactive). In assay [11], the viability increase was -2.75% (inactive). For the same compound, the RAM network inhibition in assay [15] was 7.15% (inactive).
For the compound `CC(=O)N(C(C)=O)c1ncc2c([nH]c3ccccc32)c1C#N`, the viability in assay [1] is 106%; in assay [3] it was 106% (inactive); in [4], 53.4% (inactive); in assay [5], 61.4% (inactive); in assay [6] (setting [16]), 81.9%; in [6] (setting [17]), 61.4%. Moreover, the figures for the viability in [12] and in assay [13] were 66.9% (inactive) and 64.7% (inactive), respectively. Further, the Her2 level in [2] was 95% (inactive). The differential viability (reversal) in assay [6] (H69AR cells + 2 uM doxorubicin) was -20.5% (inactive). The inhibition is -8.13% (inactive) in assay [7], -7.26% (inactive) in [8] and 1.25% (inactive) in assay [14]. The growth inhibition was -10.9% (inactive) in assay [9] and -11.2% (inactive) in assay [10]. In assay [11], the viability increase was -7.26% (inactive). Also, the RAM network inhibition in [15] was 6.06% (inactive).
With `O=C(CS(=O)(=O)Cc1ccccc1)Nc1nc2ccccc2s1`, the viability in [1] was 104%; in assay [3], 104% (inactive); in [4], 89.2% (inactive); in assay [5] it was 92.1% (inactive); in assay [6] (setting [16]) it was 95.9%; in [6] (setting [17]), 92.1%. Further, the viability was 101% (inactive) in assay [12] and 97.1% (inactive) in [13]. In assay [2], the Her2 level is 85% (inactive). For the same compound, the differential viability (reversal) in assay [6] (H69AR cells + 2 uM doxorubicin) is -3.83% (inactive). The inhibition in assay [7] was -0.13% (inactive); in [8], 0.32% (inactive); in [14] it was 4.3% (inactive). Besides, the growth inhibition in assay [9] was -13.1% (inactive); in assay [10], -17.7% (inactive). The viability increase in [11] is -0.52% (inactive). The RAM network inhibition in [15] was 7.64% (inactive).
For the compound `COc1ccc(-c2cnc(SCC(=O)Nc3ccc4c(c3)OCO4)n2Cc2ccco2)cc1`, the viability was 102% in assay [1]; 102% (inactive) in assay [3]; 76.9% (inactive) in [4]; 83.4% (inactive) in assay [5]; 93.1% in assay [6] (setting [16]); 83.4% in assay [6] (setting [17]). In addition, the viability in [12] and in assay [13] was 67.4% (inactive) in each case. Moreover, the Her2 level in assay [2] is 70.5% (inactive). Also, in [6] (H69AR cells + 2 uM doxorubicin), the differential viability (reversal) was -9.64% (inactive). The figures for the inhibition in assay [7], in assay [8] and in assay [14] were 0.39% (inactive), -6.03% (inactive) and 1.66% (inactive), respectively. Further, the growth inhibition in assay [9] was 1.77% (inactive); in assay [10], 10.1% (inactive). For the same compound, the viability increase in [11] was -3.05% (inactive). Further, the RAM network inhibition in assay [15] was 0.61% (inactive).
In the case of `O=C(NCCOC(=O)C1COc2ccccc2O1)C1COc2ccccc2O1` (stereo not drawn), the viability was 92.5% in assay [1]; 92.5% (inactive) in [3]; 88.5% (inactive) in assay [4]; 103% (inactive) in [5]; 92.6% in assay [6] (setting [16]); 103% in assay [6] (setting [17]). Moreover, the figures for the viability in [12] and in assay [13] were 102% (inactive) and 100% (inactive), respectively. Moreover, in assay [2], the Her2 level is 95% (inactive). In addition, the differential viability (reversal) in assay [6] (H69AR cells + 2 uM doxorubicin) is 10.3% (inactive). In addition, the inhibition in assay [7] was -6.76% (inactive); in assay [8], -2.79% (inactive); in [14] it was 0.095% (inactive). Further, the growth inhibition in assay [9] was -7.82% (inactive); in [10] it was -1.52% (inactive). The viability increase in [11] was 0.34% (inactive). Moreover, the RAM network inhibition in assay [15] is 0.89% (inactive).

These data come from PubChem BioAssay.
